# Laboratory results from PubChem BioAssay (NCATS).
# Where “and” joins values, the source holds several entries; their conditions need not be identical. Equal values may be shown once. A number with no mark means an inactive call. Inconclusive results are not listed. Entries that show only a call come without a potency. Calls of active or inactive are those of the source. Unless noted, calls come from the whole dose curve; as a rule, active = well fitted curve in the direction sought with a large enough effect; inconclusive = small, poorly fitted or top-dose-only effect, or another doubt; inactive = no such curve, though single readings can be large; an effect the other way counts as inactive or inconclusive.
# Experiments:
# [1] = target: Guanine nucleotide-binding protein G(i) subunit alpha-1 (Homo sapiens) (UniProt P63096); experiment: qHTS Assay for Inhibitors of RGS12 GoLoco Motif Activity (Green Fluorophore) (AID 879); note: potency is the fitted concentration of half-maximal effect
# Chain of Guanine nucleotide-binding protein G(i) subunit alpha-1 (Homo sapiens) (P63096 whole entry, looked up): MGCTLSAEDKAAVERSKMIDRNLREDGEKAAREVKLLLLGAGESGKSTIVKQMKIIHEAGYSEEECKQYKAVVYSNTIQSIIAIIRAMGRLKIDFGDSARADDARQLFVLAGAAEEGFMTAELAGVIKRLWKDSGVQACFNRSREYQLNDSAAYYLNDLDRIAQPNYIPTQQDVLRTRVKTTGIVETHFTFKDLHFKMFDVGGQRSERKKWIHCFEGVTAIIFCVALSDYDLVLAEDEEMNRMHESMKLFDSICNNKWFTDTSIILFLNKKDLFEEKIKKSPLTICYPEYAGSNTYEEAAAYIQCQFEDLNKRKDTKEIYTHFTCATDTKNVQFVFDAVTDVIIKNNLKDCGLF
# How it was run: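 Fluorescence polarization assay: 50 nM Gαi1 with 10 nM FITC-labeled RGS12 GoLoco peptide in 10 mM Tris pH 7.5, 150 mM NaCl, 0.1 mM GDP, 0.05% NP40, 10 min at room temperature with compound.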
# [2] = target: Cytochrome P450 2D6 (Homo sapiens) (UniProt P10635); experiment: qHTS Assay for Inhibitors and Substrates of Cytochrome P450 2D6 (AID 891); note: potency is the fitted concentration of half-maximal effect; nearly all actives have a fitted effect of over 60% in size
# Chain of Cytochrome P450 2D6 (Homo sapiens) (P10635 whole entry, looked up): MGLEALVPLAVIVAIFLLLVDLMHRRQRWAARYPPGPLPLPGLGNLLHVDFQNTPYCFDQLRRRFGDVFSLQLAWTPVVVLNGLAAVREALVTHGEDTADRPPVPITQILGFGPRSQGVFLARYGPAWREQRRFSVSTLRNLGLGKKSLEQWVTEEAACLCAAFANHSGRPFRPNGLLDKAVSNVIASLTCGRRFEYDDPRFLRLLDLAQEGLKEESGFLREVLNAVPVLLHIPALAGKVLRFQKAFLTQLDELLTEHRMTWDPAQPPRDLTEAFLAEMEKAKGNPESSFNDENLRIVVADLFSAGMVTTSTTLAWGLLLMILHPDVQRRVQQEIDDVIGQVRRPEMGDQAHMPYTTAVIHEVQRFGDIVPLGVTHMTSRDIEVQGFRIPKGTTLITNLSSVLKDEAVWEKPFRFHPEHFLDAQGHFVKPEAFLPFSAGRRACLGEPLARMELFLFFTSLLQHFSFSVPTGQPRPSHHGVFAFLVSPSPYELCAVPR
# How it was run: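 Human CYP2D6 (5 nM) with 30 uM Luciferin-ME EGE (at Km) in 100 mM KPO4, compound preincubated 10 min, then NADPH regeneration system for 60 min at room temperature. Luciferin read by luminescence; normalized to 1.43 uM quinidine.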
# [3] = qHTS Assay for Identification of Small Molecule Antagonists for NFkB Signaling Pathway (AID 895; active = well fitted inhibition curve with a large enough effect in the signal ratio, with a control signal flat, not every such curve was filed as active; the % refers to the signal ratio; note: potency is the fitted concentration of half-maximal effect)
# How it was run: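 Beta-lactamase reporter read-out (460 and 530 nm emission ratio, 405 nm excitation, 2 hrs substrate loading RT) after 5 hr stimulation with 10 pM TNF alpha in compound-treated NFkB-bla ME-180 cells in low-serum medium.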
# [4] = qHTS Assay for Identification of Small Molecule Agonists for Hypoxia Response Element Signaling Pathway (AID 914; active = well fitted activation curve with a large enough effect in the signal ratio, with a control signal flat, not every such curve was filed as active; the % refers to the signal ratio); conditions: ME-180 (cervical carcinoma) HRE-bla reporter, beta-lactamase ratio, CoCl2, 17 h; hits give high values
# How it was run: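 qHTS titration; ME-180 HRE-bla cells; EC50 CoCl2 co-treatment, 17 h at 37 degrees Celsius; CCF4 dye, ex 405nm, em 460nm and 530nm; %Activity from ratio; AC50.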
# [5] = target: Pyruvate kinase (Leishmania mexicana) (UniProt Q27686); experiment: qHTS Validation Assay for Inhibitors of Leishmania Mexicana Pyruvate Kinase (AID 945); note: potency is the fitted concentration of half-maximal effect
# Chain of Pyruvate kinase (Leishmania mexicana) (Q27686 2-499 E452W): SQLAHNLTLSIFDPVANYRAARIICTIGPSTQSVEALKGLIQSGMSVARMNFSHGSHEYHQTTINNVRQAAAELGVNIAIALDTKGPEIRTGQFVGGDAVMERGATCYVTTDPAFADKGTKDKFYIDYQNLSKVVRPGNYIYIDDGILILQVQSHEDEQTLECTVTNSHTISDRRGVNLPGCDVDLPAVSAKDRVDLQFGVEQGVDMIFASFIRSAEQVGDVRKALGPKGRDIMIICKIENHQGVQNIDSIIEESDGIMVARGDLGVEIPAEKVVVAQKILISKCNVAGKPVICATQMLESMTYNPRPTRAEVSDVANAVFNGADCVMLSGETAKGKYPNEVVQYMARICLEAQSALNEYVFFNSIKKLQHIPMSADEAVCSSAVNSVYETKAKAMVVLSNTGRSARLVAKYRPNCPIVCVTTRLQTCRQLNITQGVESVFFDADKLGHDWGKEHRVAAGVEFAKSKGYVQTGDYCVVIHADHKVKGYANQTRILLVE
# How it was run: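 Read-out: luminescence from PKLight stop/detection reagent, data normalized to DMSO. Reaction: 0.2 nM E451W LmPYK, 0.5 mM PEP, 0.1 mM ADP, pH 7.2, 1 h room temperature.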
# [6] = target: Cytochrome P450 3A4 (Homo sapiens) (UniProt P08684); experiment: qHTS Assay for Activators of Cytochrome P450 3A4 (AID 885); note: nearly all actives have a fitted effect of over 65% in size
# Chain of Cytochrome P450 3A4 (Homo sapiens) (P08684 whole entry, looked up): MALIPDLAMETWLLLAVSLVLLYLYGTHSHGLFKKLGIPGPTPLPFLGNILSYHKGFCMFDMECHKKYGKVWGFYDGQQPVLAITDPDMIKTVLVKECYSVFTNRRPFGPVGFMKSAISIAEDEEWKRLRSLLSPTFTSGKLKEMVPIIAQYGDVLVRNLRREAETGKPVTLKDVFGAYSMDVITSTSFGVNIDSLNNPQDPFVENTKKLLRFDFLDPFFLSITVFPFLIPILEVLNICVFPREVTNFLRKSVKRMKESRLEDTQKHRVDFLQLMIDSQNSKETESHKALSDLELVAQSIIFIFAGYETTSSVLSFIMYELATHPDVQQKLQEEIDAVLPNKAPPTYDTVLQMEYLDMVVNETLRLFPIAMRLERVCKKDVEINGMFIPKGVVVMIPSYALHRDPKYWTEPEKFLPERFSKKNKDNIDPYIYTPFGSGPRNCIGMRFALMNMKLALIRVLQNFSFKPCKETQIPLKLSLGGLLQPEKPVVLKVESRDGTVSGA
# How it was run: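 Signal was normalized against complete inhibition by 57 uM ketoconazole. The reaction used 20nM CYP3A4 with 25uM Luciferin-PPXE, 10-min compound preincubation and a 60-min NADPH-supported step at RT.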
# [7] = target: Cytochrome P450 2C19 (Homo sapiens) (UniProt P33261); experiment: qHTS Assay for Inhibitors and Substrates of Cytochrome P450 2C19 (AID 899); note: nearly all actives have a fitted effect of over 60% in size; note: potency is the fitted concentration of half-maximal effect
# Chain of Cytochrome P450 2C19 (Homo sapiens) (P33261 whole entry, looked up): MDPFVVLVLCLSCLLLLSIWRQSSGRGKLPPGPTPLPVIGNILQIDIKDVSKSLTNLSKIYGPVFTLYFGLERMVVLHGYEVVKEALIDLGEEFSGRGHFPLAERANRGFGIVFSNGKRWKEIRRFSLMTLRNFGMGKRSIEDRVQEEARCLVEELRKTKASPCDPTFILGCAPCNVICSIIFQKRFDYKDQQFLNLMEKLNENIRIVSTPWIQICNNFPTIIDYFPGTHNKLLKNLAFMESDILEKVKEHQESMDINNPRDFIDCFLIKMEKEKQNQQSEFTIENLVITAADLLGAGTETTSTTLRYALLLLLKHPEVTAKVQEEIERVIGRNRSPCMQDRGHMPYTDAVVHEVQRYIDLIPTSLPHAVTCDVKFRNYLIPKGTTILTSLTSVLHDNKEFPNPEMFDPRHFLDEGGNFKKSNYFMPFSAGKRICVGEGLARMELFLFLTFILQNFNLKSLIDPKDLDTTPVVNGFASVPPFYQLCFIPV
# How it was run: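 Reactions contain 5nM enzyme, 10uM Luciferin-H EGE (KM) and 50mM KPO4; compound preincubates 10 min at 37C, NADPH regeneration starts turnover for 60 min. Luminescence after detection reagent gives activity.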
# [8] = qHTS Assay for Identification of Small Molecule Agonists for Thrombopoietin (TPO) Signaling Pathway (AID 917)
# How it was run: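 Murine Ba/F3 cells expressing human TPO receptor and GPIIb-promoter luciferase, IL-3-starved overnight, given compound plus TPO at 26 pM (EC50). After 24 h at 37 C, 5% CO2, luminescence read.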
# [9] = target: Muscarinic acetylcholine receptor M1 (Rattus norvegicus) (UniProt P08482); experiment: qHTS Assay for Antagonists of Acetylcholine Muscarinic M1 Receptor: Kinetic Measurement of Intracellular Calcium Response (AID 943); note: nearly all actives have a fitted effect of over 75% in size; note: potency is the fitted concentration of half-maximal effect
# Chain of Muscarinic acetylcholine receptor M1 (Rattus norvegicus) (P08482 whole entry, looked up): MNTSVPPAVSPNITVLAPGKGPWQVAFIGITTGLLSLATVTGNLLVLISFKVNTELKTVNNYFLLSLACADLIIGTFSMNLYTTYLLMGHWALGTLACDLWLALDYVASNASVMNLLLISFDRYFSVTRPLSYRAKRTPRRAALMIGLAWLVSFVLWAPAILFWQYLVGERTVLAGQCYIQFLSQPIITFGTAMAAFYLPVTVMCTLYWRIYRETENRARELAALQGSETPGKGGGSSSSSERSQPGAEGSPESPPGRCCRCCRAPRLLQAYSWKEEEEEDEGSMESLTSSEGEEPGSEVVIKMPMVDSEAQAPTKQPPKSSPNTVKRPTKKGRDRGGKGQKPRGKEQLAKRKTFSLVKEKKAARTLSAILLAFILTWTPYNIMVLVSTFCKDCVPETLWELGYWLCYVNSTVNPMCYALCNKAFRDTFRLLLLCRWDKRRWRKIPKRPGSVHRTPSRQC
# How it was run: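 CHO cells expressing rat M1 receptor, Fluo-4 loaded, preincubated 10 min with compound, then stimulated with EC80 carbachol (100 nM final). Kinetic calcium fluorescence over 4 min; response taken as peak over basal signal.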
# [10] = target: Muscarinic acetylcholine receptor M1 (Rattus norvegicus) (UniProt P08482); experiment: qHTS Assay for Antagonists of Acetylcholine Muscarinic M1 Receptor: Measurement of IP-One Response (AID 944); note: nearly all actives have a fitted effect of over 75% in size; note: potency is the fitted concentration of half-maximal effect
# How it was run: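 CHO cells stably expressing rat M1, pretreated 10 min with compound, then stimulated 30 min with carbachol at EC80 (200 nM) in LiCl-containing buffer pH 7.4; IP1 accumulation read by HTRF competition (665/620 nm).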
# [11] = Confirmation and Secondary Assay for Modulators of Hemoglobin Beta Chain Splicing at IVS2 654 locus (AID 910);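 note: HeLa cells stably carrying EGFP split by mutant beta-globin IVS2-654 intron; per-well total GFP intensity by laser scanning cytometry after 2-day treatment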
# How it was run: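 Readout: per-well total peak green fluorescence (488 nm ex, 500–520 nm em) from objects 5–250 µm, reflecting correct splicing of an EGFP-654 reporter. Compounds were applied for 2 days at 37 °C to overnight-plated HeLa EGFP-654 cells; controls were DMSO and 500 nM IVS2-654 PNA.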
# [12] = Confirmation and Secondary Assay for Modulators of Hemoglobin Beta Chain Splicing at IVS2 705 locus (AID 930);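 note: HeLa cells stably expressing the EGFP-705 splicing reporter; GFP fluorescence per well restored by corrected splicing of the IVS2-705 intron in EGFP; series mostly up to about 46 µM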
# How it was run: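 Secondary splice-site specificity test uses HeLa expressing CMV-driven EGFP interrupted by IVS2-705; cells were treated 2 days at 37C with 500 nM antisense PNA as positive control.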
# [13] = qHTS Assay for Identification of Small Molecule Antagonists for Thrombopoietin (TPO) Signaling Pathway (AID 918); conditions: TPO-dependent cell signaling reporter, antagonist mode; note: potency is the fitted concentration of half-maximal effect; nearly all actives have a fitted effect of over 60% in size
# How it was run: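 Murine Ba/F3 cells expressing human TPO receptor and a Glycoprotein IIb promoter-luciferase reporter, IL-3-starved overnight, treated with compound plus TPO at EC50 (26 pM final). After 24 h at 37 C, luminescence read to detect inhibitors.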
# [14] = target: Cytochrome P450 3A4 (Homo sapiens) (UniProt P08684); experiment: qHTS Assay for Inhibitors and Substrates of Cytochrome P450 3A4 (AID 884); note: series mostly up to about 57 µM; nearly all actives have a fitted effect of over 50% in size
# How it was run: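 20 nM human CYP3A4 with 25 uM Luciferin-PPXE (at KM) in 200 mM KPO4, preincubated 10 min with compound; NADPH regeneration started a 60 min RT reaction. Luciferin detected by luminescence, normalized to 57 uM ketoconazole as full inhibition.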
# [15] = target: Cytochrome P450 2C9 (Homo sapiens) (UniProt P11712); experiment: qHTS Assay for Inhibitors and Substrates of Cytochrome P450 2C9 (AID 883); note: nearly all actives have a fitted effect of over 60% in size; note: potency is the fitted concentration of half-maximal effect
# Chain of Cytochrome P450 2C9 (Homo sapiens) (P11712 whole entry, looked up): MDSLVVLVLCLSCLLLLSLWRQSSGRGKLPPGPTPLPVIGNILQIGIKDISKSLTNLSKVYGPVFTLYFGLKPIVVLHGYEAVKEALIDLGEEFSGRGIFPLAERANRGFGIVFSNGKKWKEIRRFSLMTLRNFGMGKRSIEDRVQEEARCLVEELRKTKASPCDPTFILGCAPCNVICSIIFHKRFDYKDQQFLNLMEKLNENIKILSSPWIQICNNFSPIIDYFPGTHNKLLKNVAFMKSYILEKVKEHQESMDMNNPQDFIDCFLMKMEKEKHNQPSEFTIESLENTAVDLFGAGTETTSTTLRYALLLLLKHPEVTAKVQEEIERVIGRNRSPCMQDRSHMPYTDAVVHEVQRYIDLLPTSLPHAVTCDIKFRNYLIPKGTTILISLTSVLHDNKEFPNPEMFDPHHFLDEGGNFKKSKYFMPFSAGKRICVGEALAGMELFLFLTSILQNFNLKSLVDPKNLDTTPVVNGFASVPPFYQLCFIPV
# How it was run: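 Turnover of Luciferin-H (100uM, KM) by 10nM human CYP2C9 was measured over 60 min at 37C with NADPH regeneration; inhibitors and some substrates reduce luminescence. Data normalized to sulphaphenazole 57uM.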
structure (smiles),measurement,setting,value
CCc1cccc(N(C)C(N)=Nc2cccc3ccccc23)c1,Potency,[1],inactive
same,Potency,[2],199 nM (active)
same,Potency,[3],inactive
same,activation,[4],-13%
same,Potency,[5],inactive
N[C@@H](COP(=O)(O)O)C(=O)O,Potency,[1],inactive
same,Potency,[6],inactive
same,Potency,[3],inactive
same,Potency,[7],inactive
same,outcome,[8],inactive
same,Potency,[9],inactive
same,Potency,[10],inactive
same,Potency,[5],inactive
CCOC(=O)c1cnc2c(cnn2CC)c1NN=C(C)C,Potency,[1],inactive
same,Potency,[6],inactive
same,outcome,[8],inactive
same,Potency,[9],inactive
same,Potency,[5],inactive
CN(C)CCCN1c2ccccc2Sc2ccccc21,Potency,[1],inactive
same,outcome,[11],inactive
same,outcome,[12],inactive
same,Potency,[5],inactive
CC(C)[N+](C)(CCOC(=O)C1c2ccccc2Oc2ccccc21)C(C)C,Potency,[1],inactive
same,Potency,[2],1260 nM (active)
same,outcome,[8],inactive
same,outcome,[12],inactive
same,Potency,[9],0.0112 µM (active)
same,Potency,[10],0.001 µM (active)
same,Potency,[5],inactive
c1cnc(N2CCN(Cc3ccc4c(c3)OCO4)CC2)nc1,Potency,[1],inactive
same,Potency,[6],inactive
same,Potency,[2],199 nM (active)
same,Potency,[7],2 µM (active) and 631 nM (active)
same,outcome,[8],inactive
same,Potency,[9],14.1 µM (active)
same,Potency,[5],inactive
CN(C)CC/C=C1\c2ccccc2COc2ccccc21,Potency,[1],inactive
same,Potency,[2],3.16 µM (active) and 3.98 µM (active)
same,outcome,[8],inactive
same,Potency,[5],inactive
C[C@]12C=CC(=O)C=C1CC[C@H]1[C@@H]3C[C@@H](O)[C@](O)(C(=O)CO)[C@@]3(C)C[C@H](O)[C@@]12F,Potency,[1],inactive
same,Potency,[6],inactive
same,outcome,[8],inactive
same,Potency,[5],inactive
C[n+]1cc2c3c(ccc2c2ccc4cc5c(cc4c21)OCO5)OCO3,Potency,[1],12.6 µM (active)
same,Potency,[6],inactive
same,Potency,[3],10 µM (active)
same,Potency,[7],6.31 µM (active)
same,Potency,[13],1 µM (active)
same,outcome,[12],inactive
same,Potency,[10],12.6 µM (active)
same,Potency,[5],10 µM (active)
CC(C)(Oc1ccc(CCNC(=O)c2ccc(Cl)cc2)cc1)C(=O)O,outcome,[14],inactive
same,outcome,[12],inactive
OC(CCN1CCCCC1)(c1ccccc1)C1CCCCC1 (stereo not drawn),outcome,[11],inactive
same,outcome,[12],inactive
CCc1c(C)[nH]c2c1C(=O)C(CN1CCOCC1)CC2 (stereo not drawn),Potency,[1],inactive
same,outcome,[8],inactive
same,Potency,[10],inactive
same,Potency,[5],inactive
NCCCNCCSP(=O)(O)O,Potency,[1],inactive
same,outcome,[8],inactive
same,Potency,[5],inactive
C[N+](C)(C)CCCCCCCCCC[N+](C)(C)C,Potency,[1],inactive
same,outcome,[8],inactive
same,Potency,[5],inactive
COCCc1ccc(OCC(O)CNC(C)C)cc1 (stereo not drawn),outcome,[12],inactive
COc1cc(C(=O)OCCCN2CCCN(CCCOC(=O)c3cc(OC)c(OC)c(OC)c3)CC2)cc(OC)c1OC,Potency,[1],inactive
same,Potency,[13],10 µM (active)
same,Potency,[9],0.316 µM (active)
same,Potency,[10],4.47 µM (active)
same,Potency,[5],inactive
Fc1ccc(C(c2ccc(F)cc2)N2CCN(C/C=C/c3ccccc3)CC2)cc1,outcome,[14],inactive
same,outcome,[12],inactive
c1ccc2c(c1)CCCC2C1=NCCN1 (stereo not drawn),outcome,[12],inactive
CNCCCN1c2ccccc2CCc2ccccc21,Potency,[1],inactive
same,Potency,[13],12.6 µM (active)
same,outcome,[12],inactive
same,Potency,[5],inactive
CCn1nc(C(=O)O)c(=O)c2cc3c(cc21)OCO3,Potency,[1],inactive
same,outcome,[8],inactive
same,outcome,[12],inactive
same,Potency,[5],inactive
C[N+](C)(C)CCOC(=O)CCC(=O)OCC[N+](C)(C)C,Potency,[1],inactive
same,outcome,[8],inactive
same,Potency,[5],inactive
CC(C)NCC(O)c1cc(O)cc(O)c1 (stereo not drawn),outcome,[14],inactive
same,outcome,[12],inactive
C[C@]12CCC(=O)C=C1CC[C@@H]1[C@@H]2CC[C@@]2(C)[C@H]1CC[C@]2(O)C(=O)CO,Potency,[1],inactive
same,outcome,[8],inactive
same,Potency,[5],inactive
COC(=O)C1=C(C)NC(C)=C(C(=O)OCCN(C)Cc2ccccc2)C1c1cccc([N+](=O)[O-])c1 (stereo not drawn),outcome,[12],inactive
CC(C)COCC(CN(Cc1ccccc1)c1ccccc1)N1CCCC1 (stereo not drawn),outcome,[12],inactive
O=C1CC2(CCCC2)CC(=O)N1CCCCN1CCN(c2ncccn2)CC1,Potency,[1],inactive
same,outcome,[8],inactive
same,Potency,[5],inactive
CCNC(=O)N1CCN(CCCC(c2ccc(F)cc2)c2ccc(F)cc2)CC1,Potency,[1],inactive
same,outcome,[8],inactive
same,Potency,[10],17.8 µM (active)
same,Potency,[5],inactive
CC(=O)OCC1=C(C(=O)O)N2C(=O)[C@@H](NC(=O)Cc3cccs3)[C@H]2SC1,activation,[4],-3.15%
CCCNC(C)C(=O)Nc1ccccc1C (stereo not drawn),outcome,[14],inactive
same,outcome,[12],inactive
C=CCc1ccccc1OCC(O)CNC(C)C (stereo not drawn),outcome,[14],inactive
same,outcome,[12],inactive
CSc1ccc(C(=O)c2[nH]c(=O)[nH]c2C)cc1,Potency,[1],inactive
same,outcome,[8],inactive
same,Potency,[5],inactive
O=C(O)CN(CCN(CC(=O)O)CC(=O)O)CCN(CC(=O)O)CC(=O)O,Potency,[1],inactive
same,outcome,[8],inactive
same,Potency,[9],inactive
same,Potency,[10],inactive
same,Potency,[5],inactive
COCC(=O)O[C@]1(CCN(C)CCCc2nc3ccccc3[nH]2)CCc2cc(F)ccc2[C@@H]1C(C)C,Potency,[1],inactive
same,Potency,[13],12.6 µM (active)
same,Potency,[5],inactive
C(=C\c1ccccc1)/CN1CCN(C(c2ccccc2)c2ccccc2)CC1,Potency,[1],inactive
same,outcome,[8],inactive
same,Potency,[5],inactive
COCCCC/C(=N\OCCN)c1ccc(C(F)(F)F)cc1,activation,[4],24.7%
COc1ccc2c(c1OC)C(=O)O[C@@H]2[C@H]1c2c(cc3c(c2OC)OCO3)CCN1C,Potency,[15],0.126 µM (active)
same,Potency,[7],0.158 µM (active)
CC(C)(C)NCC(O)c1cc(O)cc(O)c1 (stereo not drawn),outcome,[11],inactive
same,outcome,[12],inactive
CC(=O)OC(C)C[N+](C)(C)C (stereo not drawn),outcome,[14],inactive
same,outcome,[12],inactive
CN(C)CCN(Cc1cccs1)c1ccccn1,Potency,[15],inactive
same,outcome,[14],inactive
same,outcome,[8],inactive
same,outcome,[12],inactive
same,Potency,[5],inactive
CCCCCN(CCCCC)C(=O)C(CCC(=O)O)NC(=O)c1ccc(Cl)c(Cl)c1 (stereo not drawn),outcome,[14],inactive
same,outcome,[12],inactive
Nc1c2c(nc3ccccc13)CCCC2O (stereo not drawn),outcome,[14],inactive
same,outcome,[12],inactive
Cc1ccc(/C(=C\CN2CCCC2)c2ccccn2)cc1,outcome,[11],inactive
same,outcome,[12],inactive
CC(N=C(NC#N)Nc1ccncc1)C(C)(C)C (stereo not drawn),outcome,[11],inactive
same,outcome,[12],inactive
CCCN(CCC)C(=O)C(CCC(=O)O)NC(=O)c1ccccc1 (stereo not drawn),outcome,[14],inactive
same,outcome,[12],inactive
CCCCCCCC/C=C\CCCCCCCC(=O)NCc1ccc(O)c(OC)c1,Potency,[6],inactive
same,Potency,[2],3160 nM (active)
